Test results: the supplement of paper PMC6522484
± gives the standard deviation of the averaged measurements.

Experiments:
DLD1 [1] = test: cell viability (CellTiter-Glo) relative to plate median (fraction of plate median); higher = more viable cells; settings: 10 µM, treatment time 24 h
Outline: (§1)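 Colorectal cancer cells expressing a stably transduced lentiviral TCF/Wnt firefly luciferase reporter were treated in 384-well plates with kinase inhibitor library compounds at a final 10 µM for 24 h. Firefly luciferase or CellTiterGlo luminescence was then read on parallel plates. Well signals were normalised to the plate median (webcellHTS2, additive, no log transformation) and averaged over two independent replicates.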

HCT116 [2] = test: as above; settings: 10 µM; treatment time 24 h; reporter: TCF4/Wnt
Outline: as §1

SW480 [3] = test: as above; settings: 10 µM; treatment time 24 h; reporter: 7TFP
Outline: as §1

DLD1 [4] = test: TCF/Wnt firefly luciferase reporter signal relative to plate median (fraction of plate median); higher = higher Wnt reporter signal; settings: 10 µM, treatment time 24 h
Outline: as §1

HCT116 [5] = test: as above; settings: 10 µM; treatment time 24 h; reporter: TCF4/Wnt
Outline: as §1

SW480 [6] = test: as above; settings: 10 µM; treatment time 24 h; reporter: 7TFP
Outline: as §1

CCOc1cc2ncc(C#N)c(Nc3ccc(F)c(Cl)c3)c2cc1NC(=O)/C=C/CN(C)C [Pelitinib (EKB-569)]
cell viability (DLD1 [1]; reporter: 7TFP): 1.02 | cell viability (DLD1 [1]; reporter: TCF4/Wnt): 0.875 ± 0.081 | cell viability (HCT116 [2]): 0.878 ± 0.021 | cell viability (SW480 [3]): 1.28 ± 0.14 | TCF/Wnt firefly luciferase reporter signal (DLD1 [4]; reporter: 7TFP): 0.837 ± 0.16 | TCF/Wnt firefly luciferase reporter signal (DLD1 [4]; reporter: TCF4/Wnt): 1.01 ± 0.17 | TCF/Wnt firefly luciferase reporter signal (HCT116 [5]): 0.668 ± 0.071 | TCF/Wnt firefly luciferase reporter signal (SW480 [6]): 1.08 ± 0.021

COc1ccc(-c2cc3c(C)nc(N)nc3n([C@H]3CC[C@H](OCCO)CC3)c2=O)cn1
cell viability (DLD1 [1]; reporter: 7TFP): 0.889 ± 0.028 | cell viability (DLD1 [1]; reporter: TCF4/Wnt): 0.944 ± 0.028 | cell viability (HCT116 [2]): 0.68 ± 0.15 | cell viability (SW480 [3]): 1.1 ± 0.099 | TCF/Wnt firefly luciferase reporter signal (DLD1 [4]; reporter: 7TFP): 0.348 ± 0.096 | TCF/Wnt firefly luciferase reporter signal (DLD1 [4]; reporter: TCF4/Wnt): 0.533 ± 0.056 | TCF/Wnt firefly luciferase reporter signal (HCT116 [5]): 0.591 ± 0.039 | TCF/Wnt firefly luciferase reporter signal (SW480 [6]): 0.725 ± 0.043

CN(C)C1CCN(C(=O)c2ccc(NC(=O)Nc3ccc(-c4nc(N5CCOCC5)nc(N5CCOCC5)n4)cc3)cc2)CC1
cell viability (DLD1 [1]; reporter: 7TFP): 1.1 ± 0.17 | cell viability (DLD1 [1]; reporter: TCF4/Wnt): 1.05 ± 0.081 | cell viability (HCT116 [2]): 0.649 ± 0.051 | cell viability (SW480 [3]): 1.17 ± 0.05 | TCF/Wnt firefly luciferase reporter signal (DLD1 [4]; reporter: 7TFP): 0.947 ± 0.076 | TCF/Wnt firefly luciferase reporter signal (DLD1 [4]; reporter: TCF4/Wnt): 0.933 ± 0.073 | TCF/Wnt firefly luciferase reporter signal (HCT116 [5]): 0.611 ± 0.23 | TCF/Wnt firefly luciferase reporter signal (SW480 [6]): 0.958 ± 0.1

N#Cc1c(O)c2c(-c3ccc(-c4ccccc4O)cc3)csc2[nH]c1=O
cell viability (DLD1 [1]; reporter: 7TFP): 1.13 ± 0.014 | cell viability (DLD1 [1]; reporter: TCF4/Wnt): 1.13 ± 0.071 | cell viability (HCT116 [2]): 1.25 | cell viability (SW480 [3]): 0.922 ± 0.052 | TCF/Wnt firefly luciferase reporter signal (DLD1 [4]; reporter: 7TFP): 1.03 ± 0.014 | TCF/Wnt firefly luciferase reporter signal (DLD1 [4]; reporter: TCF4/Wnt): 0.96 ± 0.2 | TCF/Wnt firefly luciferase reporter signal (HCT116 [5]): 1.08 ± 0.064 | TCF/Wnt firefly luciferase reporter signal (SW480 [6]): 0.976 ± 0.16

NC(=O)c1ccc(-c2nc(-c3ccccn3)c(-c3ccc4c(c3)OCO4)[nH]2)cc1
cell viability (DLD1 [1]; reporter: 7TFP): 0.936 ± 0.16 | cell viability (DLD1 [1]; reporter: TCF4/Wnt): 0.968 ± 0.014 | cell viability (HCT116 [2]): 1.09 ± 0.035 | cell viability (SW480 [3]): 0.829 ± 0.037 | TCF/Wnt firefly luciferase reporter signal (DLD1 [4]; reporter: 7TFP): 0.99 ± 0.043 | TCF/Wnt firefly luciferase reporter signal (DLD1 [4]; reporter: TCF4/Wnt): 1.2 ± 0.085 | TCF/Wnt firefly luciferase reporter signal (HCT116 [5]): 1.21 ± 0.085 | TCF/Wnt firefly luciferase reporter signal (SW480 [6]): 0.944 ± 0.15

CO[C@H]1C[C@@H]2CC[C@@H](C)[C@@](O)(O2)C(=O)C(=O)N2CCCC[C@H]2C(=O)O[C@H]([C@H](C)C[C@@H]2CC[C@@H](OC(=O)C(C)(CO)CO)[C@H](OC)C2)CC(=O)[C@H](C)/C=C(\C)[C@@H](O)[C@@H](OC)C(=O)[C@H](C)C[C@H](C)/C=C/C=C/C=C/1C [Temsirolimus (Torisel)]
cell viability (DLD1 [1]; reporter: 7TFP): 1.135 ± 0.0071 | cell viability (DLD1 [1]; reporter: TCF4/Wnt): 1.115 ± 0.0071 | cell viability (HCT116 [2]): 1.125 ± 0.0071 | cell viability (SW480 [3]): 0.934 ± 0.0028 | TCF/Wnt firefly luciferase reporter signal (DLD1 [4]; reporter: 7TFP): 1.08 ± 0.085 | TCF/Wnt firefly luciferase reporter signal (DLD1 [4]; reporter: TCF4/Wnt): 0.995 ± 0.078 | TCF/Wnt firefly luciferase reporter signal (HCT116 [5]): 1.165 ± 0.0071 | TCF/Wnt firefly luciferase reporter signal (SW480 [6]): 0.951 ± 0.11

c1cncc(CN2CCC(n3ncc4c(N5CCOCC5)nc(-c5ccc6[nH]ccc6c5)nc43)CC2)c1
cell viability (DLD1 [1]; reporter: 7TFP): 0.992 ± 0.17 | cell viability (DLD1 [1]; reporter: TCF4/Wnt): 0.9595 ± 0.005 | cell viability (HCT116 [2]): 0.858 ± 0.052 | cell viability (SW480 [3]): 1.19 ± 0.078 | TCF/Wnt firefly luciferase reporter signal (DLD1 [4]; reporter: 7TFP): 0.532 ± 0.025 | TCF/Wnt firefly luciferase reporter signal (DLD1 [4]; reporter: TCF4/Wnt): 0.607 ± 0.042 | TCF/Wnt firefly luciferase reporter signal (HCT116 [5]): 0.897 ± 0.16 | TCF/Wnt firefly luciferase reporter signal (SW480 [6]): 1.16 ± 0.014

CNC(=O)c1cccc(-c2ccc3c(N4CCOC[C@@H]4C)nc(N4CCOC[C@@H]4C)nc3n2)c1
cell viability (DLD1 [1]; reporter: 7TFP): 0.9035 ± 0.0064 | cell viability (DLD1 [1]; reporter: TCF4/Wnt): 0.874 ± 0.045 | cell viability (HCT116 [2]): 0.794 ± 0.055 | cell viability (SW480 [3]): 1.07 | TCF/Wnt firefly luciferase reporter signal (DLD1 [4]; reporter: 7TFP): 0.328 ± 0.086 | TCF/Wnt firefly luciferase reporter signal (DLD1 [4]; reporter: TCF4/Wnt): 0.487 ± 0.073 | TCF/Wnt firefly luciferase reporter signal (HCT116 [5]): 0.549 ± 0.09 | TCF/Wnt firefly luciferase reporter signal (SW480 [6]): 0.629 ± 0.35

COc1ccc2c3n(c(=NC(=O)c4cccnc4)nc2c1OC)CCN3
cell viability (DLD1 [1]; reporter: 7TFP): 1.005 ± 0.0071 | cell viability (DLD1 [1]; reporter: TCF4/Wnt): 0.944 ± 0.026 | cell viability (HCT116 [2]): 0.958 ± 0.028 | cell viability (SW480 [3]): 1.04 ± 0.042 | TCF/Wnt firefly luciferase reporter signal (DLD1 [4]; reporter: 7TFP): 0.858 ± 0.13 | TCF/Wnt firefly luciferase reporter signal (DLD1 [4]; reporter: TCF4/Wnt): 1.05 ± 0.1 | TCF/Wnt firefly luciferase reporter signal (HCT116 [5]): 1.12 ± 0.13 | TCF/Wnt firefly luciferase reporter signal (SW480 [6]): 0.67 ± 0.33

NC(=O)Nc1cc(-c2cccc(F)c2)sc1C(=O)N[C@H]1CCCNC1
cell viability (DLD1 [1]; reporter: 7TFP): 0.645 ± 0.073 | cell viability (DLD1 [1]; reporter: TCF4/Wnt): 0.679 ± 0.04 | cell viability (HCT116 [2]): 0.293 ± 0.12 | cell viability (SW480 [3]): 0.838 ± 0.13 | TCF/Wnt firefly luciferase reporter signal (DLD1 [4]; reporter: 7TFP): 0.667 ± 0.19 | TCF/Wnt firefly luciferase reporter signal (DLD1 [4]; reporter: TCF4/Wnt): 0.829 ± 0.15 | TCF/Wnt firefly luciferase reporter signal (HCT116 [5]): 0.436 ± 0.15 | TCF/Wnt firefly luciferase reporter signal (SW480 [6]): 0.982 ± 0.14
